IL1B secr inh: inhibitors of inflammasome signaling (IL-1 beta secretion). activity change, % at 57.5 µM. THP-1 LPS/ATP IL-1B secretion, AlphaLISA, 16 h; active compounds read low. 360,000 tested, 4.7% active; in the data active means activity change below about -50%; inconclusive means mostly about -30% to -49%; further: on the % scale 0 is the no-effect control and ±100 the full control effect
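THP-1 cells pretreated 1 hr with compounds (up to 57.5 uM final), then stimulated with LPS (250 ng/mL final) plus ATP (1.25 mM final); secreted IL-1B measured by AlphaLISA after 16 hr, decreased signal indicating inhibition.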
DT40 TDP1 CPT: growth inhibition of DT40 Tdp1-/-;hTDP1 cells with camptothecin (screen for TDP1 inhibitors); chicken DT40 Tdp1-/-;hTDP1 cells + 20 nM CPT, ATP luminescence, 48 h; Potency, µM (top dose mostly 46.2 µM), for inactives: at the highest dose activity change, negative = growth inhibition, most hits filed as inhibitors; 420,000 tested, 12% active; further: potency means the concentration at half of the fitted maximal effect; on the % scale 0 is the no-effect control and ±100 the full control effect; nearly all actives have a fitted effect of over 55% in size
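Cell growth measured by CellTiter-Glo luminescence after a minimum 48 h, 37 C compound exposure with 20 nM CPT in Tdp1-knockout DT40 cells stably expressing hTDP1, seeded 400/well; qHTS titration format.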
TGFb inhibitor: blocks TGF-b signaling. HepG2 CAGA-GFP TGF-b/SMAD3 reporter, GFP fluorescence, 18 h; TGF-beta stimulated, 500 pg/mL final. Potency, µM (series often up to 46.1 µM), without a hit: at the top dose activity, negative = inhibition, actives largely listed as inhibitors. 410,000 tested, 1.2% active. AID 588855; further: potency means the concentration at half of the fitted maximal effect; on the % scale 0 is the no-effect control and ±100 the full control effect; nearly all actives have a fitted effect of over 65% in size
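Cell-based qHTS in HEPG2 carrying a CAGA-GFP Smad reporter; compounds added before 500 pg/mL final TGF-beta, 18 h incubation at 37 degrees C, GFP fluorescence quantified per cell by imaging cytometry.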
HepG2 viability: counter-screen for TGF-b inhibitors: cytotoxicity in HepG2 cells; Potency, µM (series often up to 46.1 µM), for the others: at the top dose activity change, negative = cytotoxicity, hits mostly cytotoxic; AID 588856; 410,000 tested, 0.76% active; HepG2 CAGA-GFP viability, ATP luminescence, 18 h; further: potency means the concentration at half of the fitted maximal effect
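HepG2 CAGA-GFP cells (1000/well, DMEM with 1% FBS) received compound, then TGF-beta at 500 pg/mL final, and were incubated 18 hours at 37 degrees C. Viability was read by CellTiter-Glo luminescence. Media-only wells were set as complete cell-killing and DMSO as no toxicity.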
TDP1 cell noCPT: qHTS for Inhibitors of human tyrosyl-DNA phosphodiesterase 1 (TDP1): qHTS in cells in absence of CPT | DT40 Tdp1-/- hTDP1 cells, no CPT, ATP luminescence, 48 h | Potency, µM (series often up to 46.2 µM), without a hit: at the highest dose activity change, negative = growth inhibition, usual class: inhibitors | 420,000 tested, 15% active; further: potency means the concentration at half of the fitted maximal effect; on the % scale 0 is the no-effect control and ±100 the full control effect; nearly all actives have a fitted effect of over 55% in size
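A cellular qHTS used chicken DT40 cells lacking endogenous Tdp1 but carrying stably transfected human TDP1. Compounds were applied without camptothecin, and cell growth kinetics were judged by ATP-dependent luminescence after ≥48 hr.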
ASM inhibitor: human S-ASM enzyme inhibition; P17405; placental ASM, HMU-PC fluorogenic substrate, 60 min; Potency, µM (doses to about 57.5 µM), for inactives: top-dose activity change, negative = inhibition, usual class: inhibitors; 340,000 tested, 0.006% active; AID 504937; further: potency means the concentration at half of the fitted maximal effect
Target sequence (P17405 47-631 limits assumed): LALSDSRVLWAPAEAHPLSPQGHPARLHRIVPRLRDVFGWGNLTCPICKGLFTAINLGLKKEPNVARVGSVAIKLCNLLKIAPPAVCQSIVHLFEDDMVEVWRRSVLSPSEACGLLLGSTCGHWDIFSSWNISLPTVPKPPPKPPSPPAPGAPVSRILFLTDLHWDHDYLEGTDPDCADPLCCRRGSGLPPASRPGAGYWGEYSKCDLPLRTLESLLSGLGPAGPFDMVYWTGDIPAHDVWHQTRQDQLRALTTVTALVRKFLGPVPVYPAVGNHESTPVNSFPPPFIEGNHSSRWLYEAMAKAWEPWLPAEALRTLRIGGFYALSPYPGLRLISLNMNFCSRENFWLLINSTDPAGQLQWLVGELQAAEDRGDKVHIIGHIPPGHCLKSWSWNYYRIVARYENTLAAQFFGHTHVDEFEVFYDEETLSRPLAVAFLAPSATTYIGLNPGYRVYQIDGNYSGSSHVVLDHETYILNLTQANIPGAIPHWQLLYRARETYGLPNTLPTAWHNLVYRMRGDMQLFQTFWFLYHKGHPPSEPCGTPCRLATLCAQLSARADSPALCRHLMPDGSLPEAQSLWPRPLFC
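HMU-PC0 cleavage (9 uM final) by human placental ASM, 60 min at 37 °C following 10 min compound exposure at RT; stopped at pH 10, fluorescence Ex 386/Em 447 nm.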
* hit, by the source's call; i = inactive; ? = inconclusive; . = no result given. Only some compounds are listed: those with a hit (about 19% of all), similar ones and a draw of the others. Unless noted, the call rests on the fitted dose curve; in most records, active means well fitted curve in the direction sought with a large enough effect; inconclusive means small, poorly fitted or top-dose-only effect, or another doubt; inactive means no such curve, though single readings can be large; an effect the other way counts as inactive or inconclusive.

SMILES	IL1B secr inh	DT40 TDP1 CPT	TGFb inhibitor	HepG2 viability	TDP1 cell noCPT	ASM inhibitor
O=C(c1[nH]c(C(F)(F)F)nc1-c1ccccc1)N1CCN(c2c(Cl)cncc2Cl)CC1	3	?	-27%	-34%	?	.
N#Cc1ccccc1CSC1=NCCS1	-89*	0%	6%	8%	-17%	2%
CCC(C)(C)C1CCc2[nH]nc(C(=O)NCc3ccc(OC)cc3)c2C1 (centres undefined)	0	23µM*	?	-20%	15µM*	-7%
Cc1n[nH]c(C)c1CCNCc1ccc(OCC(O)CN2CCCCC2)cc1 (centres undefined)	-5	11%	7%	2%	30%	3%
C[C@@H]1CC2=C(C(=O)OC(C)(C)O2)[C@H](c2ccc(F)cc2)O1	53	0%	.	.	-5%	.
C/C=C/c1ccc(OCCOCCNCc2ccccc2)c(OC)c1	?	?	?	-47%	18µM*	6%
O=C(CSc1cn(CC(=O)N2CCCCC2)c2ccccc12)Nc1ccc(C(F)(F)F)cc1	.	-16%	-16%	-2%	-23%	.
O=C(Nc1ccc(F)cc1)c1ccc(S(=O)(=O)NCC2CCCO2)cc1 (centres undefined)	?	18µM*	-3%	-8%	13µM*	-1%
C=CCn1c(O)c(N=NC(=O)c2ccccc2NS(=O)(=O)c2cccs2)c2ccccc21	23	0%	?	-2%	-21%	-2%
CO[C@@H]1CN(C)C(=O)c2ccc(NC(=O)C3CCCC3)cc2OC[C@@H](C)N(Cc2ccc(F)cc2)C[C@H]1C	0	?	.	.	?	.
Cc1ccc(C)c(S(=O)(=O)N2CCN(C(=O)CCCc3c[nH]c4ccccc34)CC2)c1	?	?	-18%	8%	23µM*	-8%
Cc1ccc(Nc2nnc(C(C)(C)C)c(=O)n2N)cc1	0	3%	-12%	-1%	-28%	5%
CCC[C@H]1CN(c2ccc(OC)cc2)C(=O)[C@@H]1CC(=O)Nc1ccccc1	-8	?	-3%	-4%	?	.
O=c1[nH]c2cc([N+](=O)[O-])ccc2c2ccc([N+](=O)[O-])cc12	7	9.2µM*	?	3%	15µM*	0%
CCOc1ccccc1CN1CCC(n2nccc2NC(=O)CCCc2ccccc2)CC1	?	?	?	-34%	18µM*	3%
O=C(CSc1nc2[nH]ncc2c(=O)[nH]1)Nc1cccc([N+](=O)[O-])c1	13	-5%	4%	5%	0%	-1%
COc1ccc(C(=O)N[C@H](C(=O)NCc2ccc(C)cc2)C(C)C)cc1	-19	-5%	-1%	14%	-29%	0%
CCOc1ccccc1NC(=O)c1c(NC(=O)c2ccncc2)sc2c1CCC(C(C)(C)C)C2 (centres undefined)	.	-23%	15%	5%	-17%	.
CCOC(=O)C1=C(C)N(C)C(=O)NC1c1cccc2ccccc12 (centres undefined)	51	?	0%	-1%	26µM*	1%
CC(C)CC(=O)N1C/C=C\C[C@@H](c2ccc(Cl)cc2)N(Cc2ccc(Cl)cc2)C(=O)[C@@H]1Cc1ccccc1	.	10µM*	?	-40%	13µM*	.
COc1ccc(-n2c(=O)c3c4c(sc3n(CC(=O)Nc3cc(C)[nH]n3)c2=O)CCC4)c(OC)c1	-24	-24%	1%	-11%	?	-2%
Cc1nc(SCC(=O)N(CC(C)C)C2CCS(=O)(=O)C2)c2ccccc2n1 (centres undefined)	-24	-24%	1%	-9%	?	-2%
O=C(CCCCn1c(=O)c2ccccc2n(Cc2ccc(Cl)cc2)c1=O)NCc1ccccc1Cl	.	15µM*	-19%	-36%	16µM*	.
COc1c(C(=O)Nc2ccc(Cc3ccncc3)cc2)ccc2ccccc12	-14	?	?	-12%	23µM*	10%
Cc1cccn2c(=O)c3cc(C(=O)O)n(C)c3nc12	16	-7%	-25%	-18%	-9%	i
SMILES	IL1B secr inh	DT40 TDP1 CPT	TGFb inhibitor	HepG2 viability	TDP1 cell noCPT	ASM inhibitor
C=CCN(CC=C)c1nc2ccccc2nc1C(C#N)C(=O)OCCOC (centres undefined)	?	21µM*	-3%	-1%	?	174%
Cc1cccc(C(=O)Nc2ccc(OCc3cc(=O)n4ccc(C)cc4n3)cc2)c1	.	-9%	18%	0%	-10%	.
O=C(Nc1ccn(CCCNCC2CCCCC2)c(=O)n1)OCc1ccccc1	-21	?	-16%	-41%	?	.
CCOc1ccc(NC(=O)CN2C(=O)C3(SCC(=O)N3c3ccc(F)cc3)c3ccccc32)cc1 (centres undefined)	.	23µM*	-19%	-31%	?	.
CC(C)CCC[C@@H](C)[C@H]1CC[C@H]2[C@@H]3CC[C@@H]4C[C@H](O)CC[C@]4(C)[C@H]3CC[C@]12C	.	-10%	.	.	-20%	.
COc1ccc(C(C)(O)c2nc(-c3ccc(OC)nc3)cs2)cc1 (centres undefined)	94	?	-2%	-21%	?	.
CC(=O)N(Cc1nc2sc(C)c(C)c2c(=O)[nH]1)C1CCCC1	29	21µM*	7%	-19%	?	5%
Cc1ccc(NC(=S)N=Nc2c(O)n(C)c3ccc(S(=O)(=O)N4CCOCC4)cc23)cc1	-6	2.6µM*	?	-1%	2.6µM*	-23%
CCn1c(=NC(=O)CS(=O)(=O)c2ccc(F)cc2)sc2cccc(OC)c21	-13	15µM*	0%	-16%	18µM*	-1%
CO[C@@H]1CN(C)C(=O)c2cc(NC(=O)NC3CCCCC3)ccc2OC[C@@H](C)N(CCc2ccccc2)C[C@@H]1C	-6	16µM*	.	.	?	.
Cc1cccn2c(=O)c3cc(C(=O)NC(C)(C)C)n(C)c3nc12	.	?	-15%	-5%	18µM*	.
Cc1ccc(Cn2c(O)c(N=NC(=S)Nc3ccccc3F)c3ccccc32)cc1	-6	6.5µM*	-24%	-25%	5.8µM*	-9%
Cc1ccc(SCCC(=O)N2CCN(S(=O)(=O)c3ccccc3)CC2)cc1	-5	?	-12%	-2%	?	-3%
COCC(=O)N1CCC(Oc2ccc(C(=O)N3C[C@@H](C)O[C@@H](C)C3)cc2)CC1	9	2%	-5%	6%	15%	1%
COC(=O)C1=C(C)NC(=O)/C1=C\c1cc(C)n(-c2ccccc2F)c1C	-114*	2%	5%	-21%	?	-5%
CCN1CCN(c2ncc(C(=O)Nc3c(F)cc(F)cc3Br)c3ccccc23)CC1	-12	14µM*	0%	-39%	16µM*	1%

Assay outcomes: PubChem BioAssay, National Center for Advancing Translational Sciences (NCATS)
